In the library only some 3.3% were active in any assay of this set; here they are far more common.
FAK blocker: blocks human focal adhesion kinase activity | Q05397 | biochemical FAK kinase activity assay | inhibition, %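 (tested at 7 µM)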 | 97,000 compounds, 0.84% hits | AID 727; in the data active = inhibition above about 19%
ERb coact inh: ER-beta (human) coactivator binding inhibition; TR-FRET ER-beta LBD / SRC1-Cy5 peptide binding; receptor agonist-loaded with 1 µM estradiol; 86,000 compounds, 1.3% hits; AID 633; inhibition, % at 25.6 µM; Q92731;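 active = compounds whose percent inhibition of the receptor-coactivator binding signal exceeds about 50% in the single-dose screen, limit read from the data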
Target sequence (Q92731 whole entry, looked up, the tested form may be a part): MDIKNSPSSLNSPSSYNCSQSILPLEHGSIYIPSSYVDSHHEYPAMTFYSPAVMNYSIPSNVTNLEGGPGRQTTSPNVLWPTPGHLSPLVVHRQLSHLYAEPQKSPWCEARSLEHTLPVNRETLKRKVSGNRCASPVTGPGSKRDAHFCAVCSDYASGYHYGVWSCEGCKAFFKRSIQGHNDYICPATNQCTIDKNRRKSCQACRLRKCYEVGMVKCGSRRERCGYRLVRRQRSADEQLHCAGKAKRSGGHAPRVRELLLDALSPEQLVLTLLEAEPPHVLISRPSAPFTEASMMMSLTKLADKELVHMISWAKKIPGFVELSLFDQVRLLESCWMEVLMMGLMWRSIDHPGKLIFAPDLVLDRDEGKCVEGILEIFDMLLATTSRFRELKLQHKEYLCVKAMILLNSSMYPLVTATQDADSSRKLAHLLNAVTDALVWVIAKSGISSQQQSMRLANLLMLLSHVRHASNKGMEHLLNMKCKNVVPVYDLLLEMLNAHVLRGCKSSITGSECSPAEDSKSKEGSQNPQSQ
ERa SRC1 inh: ER-alpha (human) coactivator binding inhibition. 86,000 compounds, 1.7% hits. TR-FRET ER-alpha LBD / SRC-1 peptide, estradiol-bound. AID 629. inhibition, % at 25.6 µM; in the data active = inhibition above about 50%
Calb biofilm kill: kills Candida albicans biofilms; inhibition, % at 6 µM; C. albicans biofilm + clotrimazole, Alamar Blue; 85,000 compounds, 0.14% hits; AID 834;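 active = inhibition above 20%; inactive = inhibition below 20%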;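 also: preformed 24 hr biofilms exposed to compound for 48 hr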
Smad3 FoxH1 inh: Smad3 (human) transcription factor binding inhibition. TR-FRET Smad3/Dy647-FoxH1 peptide binding, europium anti-His. 88,000 compounds, 0.29% hits. P84022. inhibition, % at 25 µM;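 active = compounds that reduce the energy-transfer binding signal between the protein and its labelled peptide by more than half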
ERa coact pot: enhances coactivator binding to human estrogen receptor alpha. 86,000 compounds, 1.3% hits. TR-FRET ERalpha-LBD/SRC-Cy5 coactivator binding, 2 h; 100 = basal binding, no effect. coactivator binding (% of control), % at 25.6 µM. P03372; in the data active = activity above about 200%;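 also: binding measured in presence of low estradiol as agonist stimulus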
Hits are given with their value; . = inactive; / = no result given; [ ] = another dose, or the depositor's remark.

SMILES	FAK blocker	ERb coact inh	ERa SRC1 inh	Calb biofilm kill	Smad3 FoxH1 inh	ERa coact pot
O=C(CSc1nc2ccccc2c2nc3ccccc3n12)NCc1ccco1	.	.	73.5[fluorescence artefact?]	.	.	.
O=C(Nc1nc(-c2cc(Cl)sc2Cl)cs1)c1ccc(Br)s1	.	/	/	/	/	/
CC(=O)O[C@H]1CC[C@@]2(C)C(=CC[C@@H]3[C@H]4CC[C@@H](c5cc(C(F)(F)F)n(C(C)=O)n5)[C@]4(C)CC[C@H]32)C1	/	/	/	/	.	/
COc1cc(NC(=O)Cc2ccc(Cl)cc2)ccc1NC(=O)c1ccco1	.	.	.	.	.	.
CNc1nnc(-c2cc3cc(Cl)ccc3oc2=O)s1	.	.	66	.	.	.
C=CCn1c(SCC(=O)NCc2ccccc2)nnc1C1CCCCC1	.	.	.	.	.	.
CN1CCCc2cc(C=O)ccc21	.	.	.	.	.	.
O=C(Cn1cc2c(n1)CCCCC2)Nc1c(F)c(F)cc(F)c1F	.	/	/	/	/	/
COc1cc2cc(C(c3nnnn3C(C)(C)C)N3CCc4ccccc43)c(=O)[nH]c2cc1OC (centres undefined)	.	.	.	.	.	.
Cc1ccc(C)c2[nH]c(=O)c(C(c3nnnn3Cc3ccccc3)N3CCc4ccccc4C3)cc12 (centres undefined)	.	.	51[fluorescence artefact?]	.	.	294[fluorescence artefact?]
CCOC(=O)N1CCN(c2c(NCCCOC(C)C)c(=O)c2=O)CC1	/	.	.	.	.	213
O=S(=O)(O)c1cc(S(=O)(=O)O)c2c(N=Nc3cccc4ccccc34)c(O)ccc2c1	/	/	/	/	85.0	/
Cc1ccc(C(=O)Nc2nc(-c3cccnc3)cs2)o1	.	50.6	.	.	.	.
CCc1nnc(NC(=O)CSc2nnc(COc3cccc(C)c3)o2)s1	.	.	.	.	.	.
CN(C)c1ccc(N2CN=C3SCC(=O)N3C2)cc1	.	86[fluorescence artefact?]	.	.	.	.
Cc1cc(=O)oc2c(CN3CCCCC3)c(O)c(Cl)cc12	.	.	.	.	.	.
COc1cccc(-c2cc3nc(-c4ccccc4)cc(N4CCC5(CC4)OCCO5)n3n2)c1	.	.	.	.	.	210
CC(=O)Nc1cccc(C(=O)Nc2ccccc2C(=O)O)c1	.	.	.	.	.	.
COc1ccc(OCC(=O)Nc2ccccc2O)cc1	.	.	.	82	.	.
CCOc1ccc(-c2nnc3sc(COc4ccc(C)cc4)nn23)cc1	.	.	.	.	.	.
CCOC(=O)N1CCN(C(=O)c2ccc3c(=O)n(CCC4=CCCCC4)c(=S)[nH]c3c2)CC1	.	.	.	.	.	207.5
CC12C(=O)N(Cc3ccco3)C(=O)C1C1c3ccccc3C2c2ccccc21 (centres undefined)	.	55[fluorescence artefact?]	.	.	.	.
CC(C)Cn1c(N)c(C(=O)CSc2nnnn2C)c(=O)n(C)c1=O	.	.	.	.	.	.
N#Cc1c(N)nc(SCc2ccccn2)c(C#N)c1-c1cccs1	.	.	.	.	.	373.2[fluorescence artefact?]
CC(NC(=O)c1ccnc(C(C)(C)C)c1)c1ccccc1 (centres undefined)	.	.	.	.	.	.
SMILES	FAK blocker	ERb coact inh	ERa SRC1 inh	Calb biofilm kill	Smad3 FoxH1 inh	ERa coact pot
C=CCn1c(SCC(=O)c2ccc(OC)cc2)nnc1C(C)NC(=O)c1cccs1 (centres undefined)	.	.	.	.	.	.
CCN1C(=O)/C(=C2/Sc3ccc(OC)cc3N2C)SC1=Nc1cccc(O)c1	.	64	66	.	.	.
CCn1c(C)cc(/C=C2\SC(=O)N(CC(=O)Nc3ccc(C)c(C)c3)C2=O)c1C	.	/	/	/	/	/
CCCCn1c(SCC(N)=O)nc2c(sc3ccccc32)c1=O	.	.	53.0[fluorescence artefact?]	.	.	263.4
Cn1c(CNC(=O)c2ccc(Cl)cc2)nnc1SCC(=O)Nc1sc2c(c1C#N)CCCC2	.	.	.	.	.	250
C=CCn1c(SCC(=O)NC2CCCCC2)nnc1C(C)NC(=O)c1cccs1 (centres undefined)	.	.	83	.	.	.
c1coc(-c2nnc(SCc3nc4ccccc4[nH]3)o2)c1	.	.	.	.	.	.
OCCN(CCO)c1ncnc2nc[nH]c12	/	/	/	/	.	/
Cc1c(C(=O)Nc2ccc(-n3cnnn3)cc2)oc2ccccc12	.	65[fluorescence artefact?]	76[fluorescence artefact?]	.	.	.
CCCC(=O)NC1C2CC3CC(C2)CC1C3 (centres undefined)	.	.	83[fluorescence artefact?]	.	.	.
COc1ccc(C/C(O)=C(\C#N)c2nc3ccccc3[nH]2)cc1OC	.	.	.	.	.	.
N#Cc1c(N)nc(SC2CCCCC2=O)c(C#N)c1-c1ccco1 (centres undefined)	.	.	.	.	.	216.8[fluorescence artefact?]
Cc1cc(NC(=O)CSc2nc3cc4c(cc3c(=O)n2CCc2ccccc2)OCO4)no1	/	.	.	.	.	.
CN(C)CCCN1CCC2(CCC(C(C)(C)C)CC2)CC1	/	/	/	/	.	/
Cc1cccc2cc(C(c3nnnn3CC3CCCO3)N3CCc4ccccc4C3)c(=O)[nH]c12 (centres undefined)	.	.	.	.	.	.
Nc1c(N2CCOCC2)cc(Cl)c2nonc12	.	.	.	.	.	.
O=C(Nc1ccccc1)c1cc2ccccc2o1	.	.	.	.	.	.
O=c1oc2ccccc2cc1NCc1ccccc1O	.	.	.	22.3	.	.
O=S(=O)(Nc1nc2ccccc2nc1Nc1ccc2c(c1)OCCO2)c1cccs1	/	71.5[fluorescence artefact?]	69.8[fluorescence artefact?]	.	.	.
Cc1n(CC(O)COC2CCCCC2)c2ccccc2[n+]1C (centres undefined)	.	.	.	.	.	.
Cc1cccc(S(=O)(=O)N(CC(=O)Nc2ccccc2C)Cc2ccco2)c1	.	.	.	38.5	.	.
CCOc1ccccc1-c1nc(-c2cc3ccccc3nc2OC)no1	.	67	.	.	.	.
O=C(CCCCCn1c(SCc2ccncc2)nc2ccccc2c1=O)NCc1ccco1	.	.	57.4[fluorescence artefact?]	.	.	.
Cc1ccc(NCc2nnc(SCC(=O)NCCc3ccccc3)n2C)cc1	.	.	.	.	.	.
Cc1nc(SCn2nnc3ccccc3c2=O)c2c(C)c(C)sc2n1	/	.	64[fluorescence artefact?]	.	.	.
SMILES	FAK blocker	ERb coact inh	ERa SRC1 inh	Calb biofilm kill	Smad3 FoxH1 inh	ERa coact pot
Cc1cc(/C=N/Nc2ccc([N+](=O)[O-])cn2)c(C)n1-c1ccccc1	.	.	.	25.3	.	.
COC(=O)/C(=C\Nc1ccc(Cl)cc1Cl)NC(=O)c1ccccc1	.	.	.	.	.	.
O=C(c1ccc(NC2=NC3CS(=O)(=O)CC3S2)cc1)N1CCN(Cc2ccccc2)CC1 (centres undefined)	.	.	93[fluorescence artefact?]	.	.	.
CC(=O)NC(NC(=S)Nc1ccc(N=Nc2ccccc2)cc1)C(Cl)(Cl)Cl (centres undefined)	.	/	/	/	/	/
CCn1c(NCc2cccs2)nc2ccccc21	.	.	67[fluorescence artefact?]	.	.	.
Cc1cc(Nc2ccccc2)nc(N2CCOCC2)n1	.	.	.	.	.	.

Source: PubChem
